Source: PubChem BioAssay (NCATS)
“And” between values parts separate entries of the source, which are not always exact repeats. Equal entries are not always repeated. Inconclusive results are not listed. The source made the active and inactive calls. Unless noted, calls come from the whole dose curve; as a rule, active = well fitted curve in the direction sought with a large enough effect; inconclusive = small, poorly fitted or top-dose-only effect, or another doubt; inactive = no such curve, though single readings can be large; an effect the other way counts as inactive or inconclusive.

Assays:
[1] = biological target: Peroxisome proliferator-activated receptor delta (Homo sapiens) (UniProt Q03181); assay: qHTS assay for small molecule agonists of peroxisome proliferator-activated receptor delta signaling (AID 588534; calls by dose curve;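 note: 0% = DMSO basal wells and 100% = positive control agonist at 10 µM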)
Sequence of Peroxisome proliferator-activated receptor delta (Homo sapiens) (Q03181 whole entry, looked up): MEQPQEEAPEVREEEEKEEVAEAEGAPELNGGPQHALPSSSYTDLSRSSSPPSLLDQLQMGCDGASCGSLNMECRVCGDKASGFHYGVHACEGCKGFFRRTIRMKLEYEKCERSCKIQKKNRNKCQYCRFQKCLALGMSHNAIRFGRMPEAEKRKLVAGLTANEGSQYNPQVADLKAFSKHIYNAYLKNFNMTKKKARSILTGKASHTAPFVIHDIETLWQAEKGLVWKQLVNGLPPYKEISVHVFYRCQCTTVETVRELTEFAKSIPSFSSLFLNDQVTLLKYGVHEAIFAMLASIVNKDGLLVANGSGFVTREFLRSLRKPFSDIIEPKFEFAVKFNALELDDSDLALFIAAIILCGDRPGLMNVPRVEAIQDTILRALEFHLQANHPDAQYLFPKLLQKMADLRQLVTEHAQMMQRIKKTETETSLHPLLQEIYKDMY
Outline: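 Cells carrying a PPAR-delta beta-lactamase reporter were treated with compounds for 18 h at 37 °C in agonist mode. CCF4 fluorescence was read after 2 h; EC50 and efficacy from Hill fits.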

[2] = biological target: Peroxisome proliferator-activated receptor gamma (Homo sapiens) (UniProt P37231); assay: qHTS assay for small molecule agonists of peroxisome proliferator-activated receptor gamma signaling (AID 588536; active = well fitted curve in the direction sought with a large enough effect in the signal ratio, with a control signal flat, not every such curve was filed as active; the % refers to the signal ratio;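 note: 0% = DMSO basal wells and 100% = rosiglitazone at 2 µM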)
Sequence of Peroxisome proliferator-activated receptor gamma (Homo sapiens) (P37231 whole entry, looked up): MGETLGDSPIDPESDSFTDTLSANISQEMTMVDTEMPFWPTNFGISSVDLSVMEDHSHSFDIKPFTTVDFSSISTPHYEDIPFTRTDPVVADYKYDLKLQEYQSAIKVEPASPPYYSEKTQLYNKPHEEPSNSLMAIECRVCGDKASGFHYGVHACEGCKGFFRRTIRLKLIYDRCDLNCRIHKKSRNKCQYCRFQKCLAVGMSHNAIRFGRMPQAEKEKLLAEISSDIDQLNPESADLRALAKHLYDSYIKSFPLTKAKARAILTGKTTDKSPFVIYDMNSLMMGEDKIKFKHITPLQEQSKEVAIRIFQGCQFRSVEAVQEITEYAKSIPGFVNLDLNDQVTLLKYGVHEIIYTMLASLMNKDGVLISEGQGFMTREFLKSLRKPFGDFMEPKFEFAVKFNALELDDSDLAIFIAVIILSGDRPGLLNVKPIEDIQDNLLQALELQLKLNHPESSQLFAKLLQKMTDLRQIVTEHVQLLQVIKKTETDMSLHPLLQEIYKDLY
Outline: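 Ratiometric blue/green fluorescence (405 nm excitation; 460 and 530 nm emission) from CCF4-loaded HEK293 reporter cells serves as signal. Exposure to test compounds lasts 16 h at 37 C in medium containing 1% charcoal/dextran-treated serum.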

[3] = biological target: Vitamin D3 receptor (Homo sapiens) (UniProt P11473); assay: qHTS assay for small molecule agonists of vitamin D receptor signaling (AID 588543; calls by dose curve;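 note: 0% = DMSO basal and 100% = reference agonist control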)
Sequence of Vitamin D3 receptor (Homo sapiens) (P11473 whole entry, looked up): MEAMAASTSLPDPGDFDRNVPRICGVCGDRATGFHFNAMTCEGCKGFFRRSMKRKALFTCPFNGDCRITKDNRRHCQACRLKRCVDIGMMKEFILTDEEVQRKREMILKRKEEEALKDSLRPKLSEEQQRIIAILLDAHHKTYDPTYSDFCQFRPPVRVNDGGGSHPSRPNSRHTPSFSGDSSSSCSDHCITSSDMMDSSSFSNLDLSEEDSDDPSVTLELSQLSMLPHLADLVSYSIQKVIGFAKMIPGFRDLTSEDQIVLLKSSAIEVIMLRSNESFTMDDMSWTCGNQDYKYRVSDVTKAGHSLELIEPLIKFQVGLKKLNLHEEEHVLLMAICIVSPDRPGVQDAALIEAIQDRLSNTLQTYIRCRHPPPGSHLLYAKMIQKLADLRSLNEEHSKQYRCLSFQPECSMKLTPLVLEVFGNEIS
Outline: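 Agonist-mode beta-lactamase reporter: HEK293T VDR-UAS-bla cells in charcoal-stripped 2% FBS, compound series 16 h 37 C, CCF4 2 h RT. EC50 from Hill fit, scaled against DMSO and 50 nM calcitriol control.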

[4] = qHTS assay for small molecule agonists of retinoid X receptor alpha signaling (AID 588544; calls by dose curve;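 for activation: 0% = DMSO basal wells and 100% = reference agonist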); conditions: HEK293T RXRa-UAS-bla, beta-lactamase reporter, 18 h; 530 nm emission
[5] = biological target: Retinoic acid receptor RXR-alpha (Homo sapiens) (UniProt P19793); assay: as above
Sequence of Retinoic acid receptor RXR-alpha (Homo sapiens) (P19793 whole entry, looked up): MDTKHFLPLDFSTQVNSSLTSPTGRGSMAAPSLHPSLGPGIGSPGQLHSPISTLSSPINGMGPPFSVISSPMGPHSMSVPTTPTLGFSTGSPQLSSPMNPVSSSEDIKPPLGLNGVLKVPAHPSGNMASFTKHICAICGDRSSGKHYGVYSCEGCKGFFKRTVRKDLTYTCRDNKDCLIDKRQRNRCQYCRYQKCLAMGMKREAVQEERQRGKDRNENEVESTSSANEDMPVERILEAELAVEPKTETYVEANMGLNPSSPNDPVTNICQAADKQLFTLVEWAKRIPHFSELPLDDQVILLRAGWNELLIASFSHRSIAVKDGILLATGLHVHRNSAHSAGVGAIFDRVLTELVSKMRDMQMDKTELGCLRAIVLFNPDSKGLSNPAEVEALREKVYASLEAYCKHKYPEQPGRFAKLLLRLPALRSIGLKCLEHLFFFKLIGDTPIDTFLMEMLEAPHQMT

[6] = biological target: Thyroid hormone receptor beta (Homo sapiens) (UniProt P10828); assay: qHTS assay for small molecule agonists of thyroid hormone receptor beta signaling (AID 588545; calls by dose curve)
Sequence of Thyroid hormone receptor beta (Homo sapiens) (P10828 whole entry, looked up): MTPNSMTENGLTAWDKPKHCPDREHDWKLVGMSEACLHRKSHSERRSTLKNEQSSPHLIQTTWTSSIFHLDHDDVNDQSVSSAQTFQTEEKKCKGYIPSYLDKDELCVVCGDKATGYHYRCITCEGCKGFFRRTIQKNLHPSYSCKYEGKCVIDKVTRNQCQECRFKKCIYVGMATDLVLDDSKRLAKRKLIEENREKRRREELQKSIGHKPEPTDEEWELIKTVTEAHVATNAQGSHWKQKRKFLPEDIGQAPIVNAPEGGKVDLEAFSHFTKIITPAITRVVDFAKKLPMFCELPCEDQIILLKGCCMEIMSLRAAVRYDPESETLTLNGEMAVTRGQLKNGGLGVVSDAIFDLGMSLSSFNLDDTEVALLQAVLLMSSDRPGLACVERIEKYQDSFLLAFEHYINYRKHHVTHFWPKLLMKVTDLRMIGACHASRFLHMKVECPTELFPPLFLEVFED
Outline: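 Agonist activity was read as beta-lactamase CCF4 fluorescence (405 ex, 460/530 em), scaled between DMSO (0%) and 10 nM T3 (100%), then Hill-fitted for EC50 and efficacy. HEK 293 TR-UAS-bla cells in 2% charcoal/dextran FBS medium were exposed 18 h at 37 C.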

[7] = qHTS assay for small molecule antagonists of retinoid X receptor alpha signaling (AID 588546; active = well fitted inhibition curve with a large enough effect in the signal ratio, with a control signal flat, not every such curve was filed as active; the % refers to the signal ratio;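 note: cells stimulated with 9-cis-retinoic acid as agonist; % is set by controls: 0 for no effect and ±100 for the full control effect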); conditions: HEK293T RXRa-UAS-bla, beta-lactamase ratio, antagonist mode; measured here: W530 green channel, cytotoxicity proxy
Outline: (§1)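 Beta-lactamase reporter inhibition, read as CCF4 fluorescence ratio (ex 405, em 460/530 nm) after 2 h at RT. HEK293T UAS-bla cells, 2500/well, were stimulated with 9-cis-RA at 500 or 100 nM final alongside test compound for 18 h at 37 C.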

[8] = biological target: Retinoic acid receptor RXR-alpha (Homo sapiens) (UniProt P19793); assay: as above; conditions: HEK293T RXRa-UAS-bla, beta-lactamase ratio, antagonist mode
Outline: as §1

[9] = biological target: Thyroid hormone receptor beta (Homo sapiens) (UniProt P10828); assay: qHTS assay for small molecule antagonists of thyroid hormone receptor beta signaling (AID 588547; active = well fitted inhibition curve with a large enough effect in the signal ratio, with a control signal flat, not every such curve was filed as active; the % refers to the signal ratio;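 note: cells stimulated with 0.4 nM T3 agonist during compound exposure; series mostly up to about 77 µM; % is set by controls: 0 for no effect and ±100 for the full control effect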); conditions: TR-UAS-bla HEK293, beta-lactamase ratio, antagonist mode, 18 h
Outline: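 TR-UAS-bla GripTite HEK293 cells in 2% charcoal/dextran FBS medium were preincubated 4 h at 37 C, given compound (0.59 nM to 92 uM) plus 0.4 nM T3 (final) for 18 h, then CCF4 for 2 h at RT; Hill fit gave IC50.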

[10] = qHTS assay for small molecule activators of the p53 signaling pathway (AID 651743; active = well fitted activation curve with a large enough effect in the signal ratio, not every such curve was filed as active; the % refers to the signal ratio; note: series mostly up to about 92 µM; % of control where 0% means no effect); conditions: HCT-116 p53RE-bla, beta-lactamase FRET ratio, 16 h; activation: stronger effect = higher value
Outline: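 Cell-based beta-lactamase reporter (p53 response elements, HCT-116 background). After a 5-hour preincubation, cells received compound for 16 hours at 37 C; substrate development ran 2 hours at room temperature.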

[11] = qHTS assay for environmental chemicals that activate the Aryl hydrocarbon Receptor (AhR) signaling pathway (AID 651777); conditions: 1A2-DRE human hepatoma cells, luciferase, 24 h; activation: stronger effect = higher value; note: nearly all actives have a fitted effect of over 15% in size; note: potency is the fitted concentration of half-maximal effect; for activation: % of control where 0% means no effect
Outline: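 Human hepatoma 1A2-DRE cells stably carrying a DRE/CYP1A2 promoter–luciferase reporter, 1,200 cells/well, exposed to compound 24 hr at 37 C. Luciferase read by One-Glo luminescence after 30 min at room temperature; increased signal marks AhR activation.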

[12] = biological target: Peroxisome proliferator-activated receptor alpha (Homo sapiens) (UniProt Q07869); assay: qHTS assay for small molecule agonists of the peroxisome proliferator-activated receptor alpha (PPARalpha) signaling pathway (AID 651778); conditions: PathHunter PPARalpha complementation, chemiluminescence, 6 h; max response: stronger effect = higher value; note: % of control where 0% means no effect
Sequence of Peroxisome proliferator-activated receptor alpha (Homo sapiens) (Q07869 whole entry, looked up): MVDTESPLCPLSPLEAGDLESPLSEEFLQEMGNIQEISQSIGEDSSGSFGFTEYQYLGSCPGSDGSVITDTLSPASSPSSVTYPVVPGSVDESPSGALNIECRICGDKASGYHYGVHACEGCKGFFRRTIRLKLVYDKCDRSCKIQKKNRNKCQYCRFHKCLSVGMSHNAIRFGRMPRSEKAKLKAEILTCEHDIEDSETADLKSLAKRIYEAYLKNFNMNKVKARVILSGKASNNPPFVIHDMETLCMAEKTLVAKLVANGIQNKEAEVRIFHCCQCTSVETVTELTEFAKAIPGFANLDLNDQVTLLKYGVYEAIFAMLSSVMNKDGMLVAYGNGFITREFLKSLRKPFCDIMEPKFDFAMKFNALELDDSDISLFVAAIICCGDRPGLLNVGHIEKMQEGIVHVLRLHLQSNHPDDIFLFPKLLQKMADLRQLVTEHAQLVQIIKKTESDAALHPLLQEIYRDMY
Outline: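 Cells plated at 2,000/well and held overnight at 37 C, 5% CO2, then compound added by pin tool for 6 hr; after PathHunter detection reagent and 60 min at room temperature, chemiluminescence from enzyme complementation was read.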

[13] = qHTS assay for small molecule agonists of the antioxidant response element (ARE) signaling pathway measured by Nrf2-dependant transcriptional activity (AID 720636; active = well fitted curve in the direction sought with a large enough effect in the repeat runs; an effect the other way counts as inactive or inconclusive; note: % of control where 0% means no effect)
Outline: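 ARE-luc HepG2 cells carrying an Nrf2-responsive luciferase reporter, in medium with 1% dialyzed FBS, exposed to compound for 16 hr at 37 C, 5% CO2. Luminescence read 30 min after ONE-Glo addition.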

[14] = qHTS assay for small molecule agonists of the antioxidant response element (ARE) signaling pathway measured by Nrf2-dependant transcriptional activity - cell viability counter screen (AID 720653; active = well fitted curve in the direction sought with a large enough effect in the repeat runs; an effect the other way counts as inactive or inconclusive; note: % is set by controls: 0 for no effect and ±100 for the full control effect); conditions: ARE-bla HepG2 viability, CellTiter-Glo ATP luminescence, 16 h; max response: stronger effect = lower value
Outline: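 ARE-bla HepG2 cells (2,000/well) rested 5 hrs at 37C/5% CO2, then exposed to compounds in DMSO for 16 hrs. Viability was read in the same wells as intracellular ATP by luminescence, 30 min at room temperature after reagent addition.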

[15] = qHTS assay for cell viability of the p53RE-bla HCT-116 cell line (AID 743292); note: nearly all actives have a fitted effect of over 55% in size; note: potency is the fitted concentration of half-maximal effect
Outline: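 CellSensor p53RE-bla HCT-116 cells (4,000/well) pre-incubated 5 h at 37 C, then exposed to compounds in DMSO for 16 h at 37 C. Viability read as ATP content by CellTiter-Glo luminescence after 30 min at room temperature.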

[16] = biological target: Nuclear receptor subfamily 1 group I member 2 (Rattus norvegicus) (UniProt Q9R1A7); assay: qHTS assay for small molecule activators of the rat pregnane X receptor (rPXR) signaling pathway (AID 651751; call rule not given here; note: 0% is about no effect); conditions: rPXR reporter cells, luciferase (One-Glo), 24 h
Sequence of Nuclear receptor subfamily 1 group I member 2 (Rattus norvegicus) (Q9R1A7 whole entry, looked up): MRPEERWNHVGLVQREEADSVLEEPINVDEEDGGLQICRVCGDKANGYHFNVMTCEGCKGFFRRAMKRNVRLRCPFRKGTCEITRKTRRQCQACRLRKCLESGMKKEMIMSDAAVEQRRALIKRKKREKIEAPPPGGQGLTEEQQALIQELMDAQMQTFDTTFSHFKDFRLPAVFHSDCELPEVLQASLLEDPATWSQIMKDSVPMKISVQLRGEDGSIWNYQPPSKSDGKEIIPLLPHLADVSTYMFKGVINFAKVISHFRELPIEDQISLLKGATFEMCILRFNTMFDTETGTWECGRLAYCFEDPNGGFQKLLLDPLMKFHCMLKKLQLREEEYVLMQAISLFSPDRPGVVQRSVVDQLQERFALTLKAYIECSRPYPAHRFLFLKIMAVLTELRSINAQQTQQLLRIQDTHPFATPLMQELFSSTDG

[17] = biological target: Glucocorticoid receptor (Homo sapiens) (UniProt P04150); assay: qHTS assay for small molecule agonists of glucocorticoid receptor signaling (AID 588532; active = well fitted curve in the direction sought with a large enough effect in the signal ratio, with a control signal flat; the % refers to the signal ratio;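 note: 100% = dexamethasone at 0.1 µM and 0% = DMSO only wells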); conditions: HeLa MMTV-bla, beta-lactamase ratio, agonist, 18 h; activation: stronger effect = higher value, percent of dexamethasone control, DMSO zero
Sequence of Glucocorticoid receptor (Homo sapiens) (P04150 whole entry, looked up): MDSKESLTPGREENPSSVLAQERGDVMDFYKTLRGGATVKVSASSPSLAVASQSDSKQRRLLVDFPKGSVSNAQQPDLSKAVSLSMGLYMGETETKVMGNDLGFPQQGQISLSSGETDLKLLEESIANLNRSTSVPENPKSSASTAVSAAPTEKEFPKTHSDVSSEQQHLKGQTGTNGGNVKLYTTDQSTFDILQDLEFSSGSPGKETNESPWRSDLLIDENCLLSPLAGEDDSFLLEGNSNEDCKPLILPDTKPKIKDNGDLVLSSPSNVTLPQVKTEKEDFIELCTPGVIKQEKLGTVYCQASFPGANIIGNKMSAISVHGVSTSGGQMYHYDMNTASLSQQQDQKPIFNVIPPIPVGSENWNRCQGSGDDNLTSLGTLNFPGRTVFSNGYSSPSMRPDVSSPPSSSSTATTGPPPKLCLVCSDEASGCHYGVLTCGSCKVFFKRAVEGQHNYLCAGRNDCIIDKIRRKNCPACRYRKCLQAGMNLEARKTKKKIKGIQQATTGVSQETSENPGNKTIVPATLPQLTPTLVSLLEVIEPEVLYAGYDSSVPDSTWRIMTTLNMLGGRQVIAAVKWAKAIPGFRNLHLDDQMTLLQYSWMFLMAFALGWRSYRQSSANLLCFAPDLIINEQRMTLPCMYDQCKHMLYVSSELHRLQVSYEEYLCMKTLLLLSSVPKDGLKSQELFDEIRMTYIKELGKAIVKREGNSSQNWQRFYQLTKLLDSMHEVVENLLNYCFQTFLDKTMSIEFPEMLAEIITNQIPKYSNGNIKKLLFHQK
Outline: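 Stimulation of a glucocorticoid response element-driven beta-lactamase gene was measured in HeLa cells. Responses were scaled between DMSO basal and 0.1 uM dexamethasone, then fitted for half-maximal stimulation.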

[18] = qHTS assay for cell viability of HEK293 cells (AID 743288); conditions: ATP luminescence (CellTiter-Glo), 18 h; max response: stronger effect = lower value; note: % is set by controls: 0 for no effect and ±100 for the full control effect; nearly all actives have a fitted effect of over 50% in size
Outline: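 Total intracellular ATP, measured with a luciferase-coupled reagent, indicates the number of viable HEK293 cells. Exposure to test chemicals lasts 18 h at 37 C in 1,536-well format at 2,000 cells/well.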

[19] = biological target: Glucocorticoid receptor (Homo sapiens) (UniProt P04150); assay: qHTS assay for small molecule antagonists of glucocorticoid receptor signaling (AID 588533; active = well fitted inhibition curve with a large enough effect in the signal ratio, with a control signal flat, not every such curve was filed as active; the % refers to the signal ratio;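 note: cells stimulated with 2 nM dexamethasone as agonist; % is set by controls: 0 for no effect and ±100 for the full control effect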)
Outline: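 Antagonist-mode qHTS: compound titrations added to GRE-bla HeLa cells, then dexamethasone 2 nM final; 18 h, 37 C. CCF4 FRET fluorescence normalized to dexamethasone and DMSO; IC50 from Hill fit.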

SMILES	outcome [1]	Potency [2]	outcome [3]	max response [4]	Potency [5]	Potency [6]	max response [7] [%]	max response [8]	activity change % (negative = inhibition) [9]	activation [10]	activation [11]	max response [12]	Potency [13]	max response [14]	Potency [15]	max response [16]	activation [17]	max response [18]	Potency [19]	Potency [11]
CCOP(=O)(OCC)OP(=O)(OCC)OCC	inactive	inactive	inactive	-12.7%	inactive	inactive	-3.28	-9.63% (inactive)	15.3% (inactive)	-6.2% (inactive)	-0.108% (inactive)	-1.23% (inactive)	inactive	5.73% (inactive)	inactive	8.32% (inactive)	–	–	–	–
ClC1=C(Cl)[C@@]2(Cl)[C@H]3C[C@@H](Cl)[C@H](Cl)[C@H]3[C@@]1(Cl)C2(Cl)Cl	–	–	inactive	–	–	–	–	–	–	–	–	–	–	-24.7% (inactive)	50.1 µM (active)	–	-9.73% (inactive)	–	–	–
CCNS(=O)(=O)C(F)(F)C(F)(F)C(F)(F)C(F)(F)C(F)(F)C(F)(F)C(F)(F)C(F)(F)F	inactive	inactive	inactive	-3.73%	inactive	inactive	-8.67	6.49% (inactive)	23.1% (inactive)	–	1.24% (inactive)	5.8% (inactive)	inactive	-7.97% (inactive)	inactive	2.04% (inactive)	–	-20.2% (inactive)	–	–
Cc1ccccc1CO[C@@H]1C[C@@]2(C(C)C)CC[C@]1(C)O2	–	inactive	inactive	4.66%	inactive	inactive	0.789	-22.7% (inactive)	–	–	0.466% (inactive)	5.16% (inactive)	–	1.88% (inactive)	inactive	–	–	-20.5% (inactive)	–	–
O=C1C=CC(=O)c2ccccc21	inactive	inactive	inactive	12.1%	inactive	inactive	-1.96	-12.9% (inactive)	–	-3.99% (inactive)	–	-1.22% (inactive)	inactive	-8.11% (inactive)	inactive	2.78% (inactive)	0.432% (inactive)	-3.96% (inactive)	inactive	15.8 µM (active)
CC(C)N1C(=O)N(c2ccccc2)CSC1=NC(C)(C)C	inactive	–	inactive	15.4% and 12.1%	inactive	inactive	0.399	-33.9% (inactive)	–	-1.27% (inactive) and 6.3% (inactive)	-0.494% (inactive) and 3.86% (inactive)	0.0616% (inactive) and 14.7% (inactive)	inactive	13.9% (inactive) and -6.65% (inactive)	inactive	13.3% (inactive) and 1.8% (inactive)	-1.49% (inactive) and -3.83% (inactive)	-17.9% (inactive)	–	–
COc1ccc(/C(=C/C(=O)N2CCOCC2)c2ccc(Cl)cc2)cc1OC	–	–	inactive	28.2%	inactive	inactive	24.3	-50.8% (inactive)	–	-3.46% (inactive)	-0.517% (inactive)	0.316% (inactive)	inactive	-2.69% (inactive)	inactive	8.84% (inactive)	–	-14.1% (inactive)	inactive	–
